Reference: PubChem BioAssay AID1259415 (National Center for Advancing Translational Sciences (NCATS), 2018)
Several values for one entry are separate records, joined by “and”; a condition that tells them apart may be missing. Equal entries are not always repeated. The campaign covered roughly 410,000 compounds. About 18,000 (4.4%) were called active. Another 7% or so got no clear call; they are omitted. This is one part of a sample in which actives are shown more often than they occur. No stated cut-off is given here; in the data, active means activity change below about -60%; inconclusive means no clear call, values can overlap the other calls; inactive means above about -39%. A structure can be active in one record and inactive in another.

Experiment: qHTS Assay for inhibitors of the human cytomegalovirus (HCMV)
Settings: HFF cells, HCMV-luciferase reporter, 72 h; at 57.5 µM; stronger effect = lower value
Method in brief: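 Steps: HFFs plated, 16 h 37C; compounds added; HCMV-luciferase added to MOI 1 PFU/cell; 72 h 37C; OneGlo reagent, 5 min room temperature; luminescence read, normalized to controls.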
On the % scale 0 is the no-effect control and ±100 the full control effect.

| Structure (SMILES) | activity change, negative = inhibition |
| --- | --- |
| CS(=O)(=O)c1ccc(-c2nnc(NC(=O)c3ccc4c(c3)OCCO4)o2)cc1 | -0.462% (inactive) |
| COCCNC(=O)c1ccc(-n2c(SCc3cccnc3)nc3ccccc3c2=O)cc1 | -38.3% (inactive) |
| Cc1nn(-c2ccccc2)nc1C(=O)OCC(=O)N1CCCCC1C (configuration not stated) | 37.5% (inactive) |
| COc1ccc(NC(=O)C2=CC(c3ccc(OC)c(OC)c3)=NS(=O)(=O)N2C)cc1 | -70.9% (active) |
| COc1ccccc1-c1cc(C(F)(F)F)nc(S(=O)(=O)CCCC(=O)Nc2cc(C)ccc2O)n1 | 7.44% (inactive) |
| CCN(CC)P(=O)(Oc1cccc(C)c1)N(CC)CC | -101% (active) |
| CNS(=O)(=O)c1ccc(NC(=O)Nc2ccc3c(c2)OCO3)cc1 | 61.9% (inactive) |
| CCSc1nnc(NC(=O)c2cc(=O)c3cc(C)c(C)cc3o2)s1 | 1.6% (inactive) |
| COc1ccc(NC(=O)CSc2nccn2C2CCCC2)cc1OC | -35.1% (inactive) |
| COc1cc(NC(=O)C2=CC(c3ccc(C)cc3)=NS(=O)(=O)N2C)cc(OC)c1OC | 8.94% (inactive) |
| Cc1ccc2c(c1)N(CC(=O)N1CCCC(C)C1)C(=O)CO2 (configuration not stated) | -22.2% (inactive) |
| COc1cccc(CNC(=O)C2CCCN(c3ncnc4c3nc3n4CCCCC3)C2)c1 (configuration not stated) | -15.7% (inactive) |
| CC1CCN(C(=O)c2ccc(S(=O)(=O)Cc3cc(F)ccc3F)c([N+](=O)[O-])c2)CC1 | -83.1% (active) |
| O=C(NC1CCCCC1)N1Cc2cc(N3CCCCC3)ccc2-n2nncc2C1 | 40.9% (inactive) |
| Cc1ccc(Cl)cc1NC(=O)C1CCCN(c2cnccn2)C1 (configuration not stated) | -33.4% (inactive) and -71.5% (active) |
| CCOC(=O)c1cccc(NC(=O)c2cc(S(=O)(=O)N3CCCC(C)C3)cn2C)c1 (configuration not stated) | -10.5% (inactive) |
| COc1ccc(F)cc1C(=O)COC(=O)c1n[nH]c(=O)c2ccccc12 | 49.5% (inactive) |
| S=C(NCC1CCCO1)N1CCN(c2ccc(Cl)c(Cl)c2)CC1 (configuration not stated) | -86.4% (active) |
| Cc1cccn2c(=O)c(/C=C(\C#N)C(N)=O)c(N3CCCCCC3)nc12 | -70.1% (active) |
| COc1ccc(CNC(=O)Cn2nnc(-c3ccccc3F)n2)cc1 | -0.694% (inactive) |
| COc1ccc(Cn2c(=O)n(-c3ccccc3C)c(=O)c3c4c(sc32)CN(C(C)=O)CC4)cc1 | 3.89% (inactive) |
| Nc1[nH]c(C(=O)c2ccccc2)c(-c2ccc(Br)cc2)c1C(=O)NC1CC1 | -20.4% (inactive) |

| Structure (SMILES) | activity change, negative = inhibition |
| --- | --- |
| COc1cccc(N(C(=O)C2COc3ccccc3O2)C(C(=O)NC2CCCCC2)c2ccc(O)cc2)c1 (configuration not stated) | -15.7% (inactive) |
| COc1cccc(NC(=O)CN(C)C(C)C(=O)Nc2ccc(C#N)cc2)c1 (configuration not stated) | -15.8% (inactive) |
| COC(=O)c1cc(NC(=O)c2cnc(SC)nc2-c2ccccc2)cc(C(=O)OC)c1 | 22.8% (inactive) |
| Cn1cncc1-c1cc2cnc(Nc3ccc(OC(F)(F)F)cc3)cc2[nH]1 | -21.4% (inactive) |
| CC(Oc1ccc(Cl)cc1)C(=O)Nc1ncccn1 (configuration not stated) | -1.17% (inactive) |
| COc1ccc(C(=O)COC(=O)CN2C(=O)C3CC=CCC3C2=O)c(OC)c1 (configuration not stated) | -5.28% (inactive) |
| Cc1ccc(S(=O)(=O)c2nc(-c3cccs3)oc2N2CCCCC2)cc1 | -15.8% (inactive) |
| O=C(NCc1ccccc1)C1=C[C@@H](C2CCCCC2)C[C@@H](OCc2ccc(CO)cc2)O1 | -86.3% (active) |
| Cc1cc(C)cc(Oc2nc3c(C)cccn3c(=O)c2/C=C(\C#N)C(=O)NC2CCS(=O)(=O)C2)c1 (configuration not stated) | 44.8% (inactive) |
| C/C(CC(=O)NC(C)(C)C)=N\NC(=O)c1ccco1 | 16.9% (inactive) |
| CCC(=O)c1cc(F)ccc1OCC(=O)Nc1ccc2c(c1)OCCO2 | -17.8% (inactive) |
| COc1cc(OC)cc(C(=O)Nc2ccc3nc(Nc4cccc(C(F)(F)F)c4)cc(C)c3c2)c1 | -92.6% (active) |
| COc1ccc(-n2nc(C(=O)NCCc3ccc(Cl)cc3)c3c4ccccc4n(C)c3c2=O)cc1Cl | 1.81% (inactive) |
| COCCn1c(C)cc(C(=O)COC(=O)CNC(=O)c2ccco2)c1C | 0% (inactive) |
| O=C(NCC(c1ccco1)S(=O)(=O)c1cccs1)c1ccc(F)cc1 (configuration not stated) | 0% (inactive) |
| CCOc1cc(-c2noc(CCC(=O)N3CCOCC3)n2)ccc1OC | 2.89% (inactive) |
| CC(C)(C)c1cc[n+](-c2[nH]c(=O)sc2/C=N/N=C(\[O-])c2ccccc2)cc1 | -35.8% (inactive) |
| CC1=CC(C)(C)Nc2ccc(OC(=O)CN3C(=O)C4CCCCC4C3=O)cc21 (configuration not stated) | -63% (active) |
| CCOc1ccc(-c2nnc3ccc(SC)nn23)cc1 | -19.6% (inactive) |
| CCC1CCCCN1S(=O)(=O)c1ccc(NC(=O)c2cc(=O)c3ccccc3o2)cc1 (configuration not stated) | -21.4% (inactive) |
| COc1ccc(C2=NS(=O)(=O)N(C)C(C(=O)NC(C)c3ccccc3)=C2)cc1 (configuration not stated) | -13.9% (inactive) and -20.9% (inactive) |
| Cc1ccccc1N(C(=O)CNC(=O)c1cccs1)C(C(=O)NC1CCCC1)c1ccncc1 (configuration not stated) | 62.4% (inactive) |

| Structure (SMILES) | activity change, negative = inhibition |
| --- | --- |
| COc1ccccc1-c1cc(C(F)(F)F)nc(S(=O)(=O)CCCC(=O)Nc2ccc(F)cc2F)n1 | -93% (active) |
| CC1CCC(C(C)C)C(=O)/C1=C\c1ccc(NC(=O)CCC(=O)O)cc1 (configuration not stated) | -26.4% (inactive) |
| Cc1ccc(/C=C(\C#N)C(=O)Nc2cc(C)ccc2C)cc1 | -15.9% (inactive) |
| Cc1cc(C)c(NC(=O)CCc2c(C)nc3c(c(C)nn3C(C)(C)C)c2C)c(C)c1 | 3.32% (inactive) |
| COc1cc(Nc2nc(-c3ccc(OC)c(OC)c3)nc3ccccc23)cc(OC)c1 | -33.1% (inactive) |
| CC(C)C[C@H]1CN([C@@H](Cc2ccccc2)CN2CCC[C@@H]2CN2C(=O)C(=O)NC[C@@H]2Cc2ccc(O)cc2)C(=O)C(=O)N1CCc1ccccc1 | -26.7% (inactive) |
| CCC(=O)N1CCc2cc(Br)cc(S(=O)(=O)CCC(=O)N3CCN(c4ccc(F)cc4)CC3)c21 | 25.8% (inactive) |
| O=C1COCc2cc(-c3cccc(F)c3)ccc2N1CCN1CCOCC1 | -29.7% (inactive) |
| COc1ccccc1CC(NC(C)=O)C(=O)NC1CCN(C(=O)Nc2ccccc2Cl)CC1 (configuration not stated) | 0.54% (inactive) |
| CC(C)(C)NC(=O)/C(=C/c1cccnc1)NC(=O)c1ccco1 | -61.3% (active) |
| CCOc1cc(-c2noc(CCCC(=O)NC3CCCCC3)n2)ccc1OC | -89.7% (active) |
| Cc1cc(C(=O)CCl)c(C)n1CC1COc2ccccc2O1 (configuration not stated) | -96.1% (active) |
| NC(=O)C(Cc1ccccc1)NC(=O)C12CC3CC(CC(C3)C1)C2 (configuration not stated) | 50.8% (inactive) |
| COC(=O)C(C)C1Sc2ccccc2NC1=O (configuration not stated) | -14.8% (inactive) |
| COc1ccccc1-c1cc2nc(C)c(CCC(=O)NC3CCCCC3)c(C)n2n1 | -7.07% (inactive) |
| CSc1ccccc1NC(=O)CCS(=O)(=O)c1nc(-c2cccs2)cc(C(F)(F)F)n1 | 3.11% (inactive) |
| Cc1ccc(CCNC(=O)C2CCN(c3nnc(-n4cccc4CNc4ccc(C)cc4)s3)CC2)cc1 | -72.7% (active) |
| CC(C)CN1Cc2cc(N3CCCCC3)ccc2-n2nncc2C1 | 10.2% (inactive) |
| CC1CC(C)CN(S(=O)(=O)c2ccc(C(=O)NN3CCOCC3)cc2)C1 (configuration not stated) | -27.9% (inactive) |
| CCN(CC)c1ccc(NC(=O)CN2CCN(CC(=O)Nc3ccc(Cl)cc3)CC2)cc1 | 18% (inactive) |
| Cc1cc(C(=O)CSc2nc(N)cc(=O)[nH]2)c(C)n1-c1cccc(F)c1 | -80.8% (active) |
| CCC(C)CN1CCC(CO)(Cc2ccccc2Cl)CC1 (configuration not stated) | -7.29% (inactive) |

| Structure (SMILES) | activity change, negative = inhibition |
| --- | --- |
| COc1c(Cl)cc(Cl)cc1C(=O)Nc1cccc2cccnc12 | 33.4% (inactive) |
| CC[C@@H](C)[C@@H](C(=O)N1CCN(C(=O)OC(C)(C)C)CC1)n1cc(CCC(=O)O)nn1 | 14.7% (inactive) |
| O=C(Nc1ccccc1N1CCCC1)c1ccc(F)c(S(=O)(=O)N2CCOCC2)c1 | -11.8% (inactive) |
| Cc1cc(C)c(C(=O)CSc2nc(C)cc(=O)[nH]2)c(C)c1 | 19% (inactive) |
| CN(C)S(=O)(=O)c1ccc(C(=O)N(Cc2cccnc2)c2nc3c(F)cc(F)cc3s2)cc1 | 0% (inactive) |
| O=C(NC(Cc1ccccc1)C(=O)O)/C(=C\c1ccccc1)NC(=O)c1ccco1 (configuration not stated) | 54.3% (inactive) |
| CCN(CC)CCNc1ncnc2c1cnn2-c1cc(Cl)ccc1C | -19.7% (inactive) |
| Cc1cccc(S(=O)(=O)c2cn(Cc3ccccc3)c3cc(N4CCOCC4)c(F)cc3c2=O)c1 | 17.2% (inactive) |
| Cc1oc2ncnc(N3CCCCC3)c2c1C(=O)N1CCN(c2cccc(Cl)c2)CC1 | 2.67% (inactive) |
| CCOC(=O)C1(C(F)(F)F)N=C(N(C)C)OC(N(C)C)=N1 | 9.94% (inactive) |
| CCOc1ccc(C(=O)c2cn(Cc3ccccc3OC)c3ccc(F)cc3c2=O)cc1 | -39% (inactive) |
| CC(=O)c1cccc(NC(=O)C2CCCN(S(=O)(=O)c3cccc4nonc34)C2)c1 (configuration not stated) | 8.09% (inactive) |
| CCOC(=O)c1cnc2ccc(F)cc2c1Nc1ccc2c(c1)OCCO2 | -76.3% (active) |
| CCCOc1ccc(C2c3c(-c4ccccc4O)n[nH]c3C(=O)N2Cc2cccnc2)cc1 (configuration not stated) | 8.52% (inactive) |
| CCOC(=O)c1cccc(NC(=O)C2CCN(c3ncnc4c3nc3n4CCCCC3)CC2)c1 | 4.29% (inactive) |
| CCCN(CCC)CCCNC(=O)CNC(=O)c1nn(-c2ccc(OC)cc2)c(=O)c2ccccc12 | -0.192% (inactive) |
| CCOC(=O)c1cc2cc(OC)ccc2n1C1CCN(C)CC1 | -32.2% (inactive) |
| CC1CCCN(S(=O)(=O)c2ccc(C(=O)Nc3nnc(-c4ccncc4)o3)cc2)C1 (configuration not stated) | -96.5% (active) |
| COc1ccc(C2C(=O)N(C3CCCCCC3)CC(=O)N2CCc2ccc(Cl)cc2)cc1OC (configuration not stated) | -12.5% (inactive) |
| COc1ccc(N2C(=O)CCC(C(=O)N(C)C3CCCCC3)C2c2ccc(OC)c(OC)c2)cc1 (configuration not stated) | -12.4% (inactive) |
| Cc1ccc(CNC(=O)C2CCCN2C(=O)NCc2ccccc2)cc1 (configuration not stated) | 1.11% (inactive) |
